Screens deposited in PubChem BioAssay by National Center for Advancing Translational Sciences (NCATS).
Shown are actives, neighbours in structure and some others; about 5.7% of the full set was active somewhere.
PI5P4K alpha inh: blocks human PI5P4K alpha kinase activity; P48426; PI5P4Kalpha enzyme, ADP-Glo luminescence, 60 min; stronger effect = lower value; max response, %; 330,000 tested, 1.2% active; active = max response of -50% or lower; inconclusive = between -30% and -50%; inactive = -30% or higher; note: value at the top dose of about 77 µM; % is set by controls: 0 for no effect and ±100 for the full control effect
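Controls without substrate or without enzyme flank wells where PI5P4Kalpha converts substrate using 5 microM ATP (final). Incubation lasts 60 minutes at room temperature; ADP formed is read by ADP-Glo luminescence.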
KDM4E inh: JMJD2E (human) inhibition | B2RXH2 | JMJD2E catalytic domain, FDH-coupled NADH fluorescence (FDH is formaldehyde dehydrogenase) | Potency, µM (doses to about 57.1 µM), for the others: at the top dose activity change, negative = inhibition, hits mostly inhibitors | 230,000 tested, 1.6% active | AID 2147; active = well fitted inhibition curve with a large enough effect, not every such curve was filed as active; inconclusive = small, poorly fitted or top-dose-only effect, or another doubt; inactive = no such curve, though single readings can be large or run the other way;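 note: potency is the fitted concentration of half-maximal effect; 0% = wells with enzyme and -100% = buffer wells without enzyme; nearly all actives have a fitted effect of over 50% in size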
BAZ2B block: blocks human BAZ2B; Q9UIF8; AlphaScreen BAZ2B-H3K14Ac peptide displacement; Potency, µM (top dose mostly 114 µM), for inactives: at the top dose activity change, negative = inhibition, actives largely listed as inhibitors; 360,000 tested, 4.4% active; note: potency is the fitted concentration of half-maximal effect; % is set by controls: 0 for no effect and ±100 for the full control effect; nearly all actives have a fitted effect of over 60% in size
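BAZ2B 50 nM plus b-H3(5-23)K14Ac 50 nM, PBS pH 7.4/0.01% Tween-20, 30 min RT; compound added (max 110 uM), 30 min RT; streptavidin donor/Ni-chelate acceptor beads 10 ug/mL final, 20 min dark; AlphaScreen read.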
HP1b binding inh: blocks HP1-beta chromodomain binding to methylated histone tails. AlphaScreen HP1-beta / biotin-H3K9me3 peptide binding. Potency, µM (top dose mostly 114 µM), for the others: at the top dose activity change, negative = inhibition, hits mostly inhibitors. P83916. AID 540317. 390,000 tested, 0.56% active; note: potency is the fitted concentration of half-maximal effect; nearly all actives have a fitted effect of over 70% in size
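Compound inhibition of the preformed complex between 50 nM HP1-beta and 50 nM biotinylated H3K9me3 peptide was read by AlphaScreen. Buffer was PBS pH 7.4 with 0.01% Tween-20. Incubations ran 30 min at room temperature, with 10 ug/mL donor/acceptor beads.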
JMJD2A Tudor inh: JMJD2A Tudor domain (human) inhibition. AlphaScreen JMJD2A-Tudor / H3K4me3 peptide binding. Potency, µM (series often up to 114 µM), for the others: top-dose activity change, negative = inhibition, hits mostly inhibitors. 390,000 tested, 4.4% active. AID 504339; note: potency is the fitted concentration of half-maximal effect; % is set by controls: 0 for no effect and ±100 for the full control effect; nearly all actives have a fitted effect of over 50% in size
Target sequence (O75164 whole entry, looked up, the tested form may be a part): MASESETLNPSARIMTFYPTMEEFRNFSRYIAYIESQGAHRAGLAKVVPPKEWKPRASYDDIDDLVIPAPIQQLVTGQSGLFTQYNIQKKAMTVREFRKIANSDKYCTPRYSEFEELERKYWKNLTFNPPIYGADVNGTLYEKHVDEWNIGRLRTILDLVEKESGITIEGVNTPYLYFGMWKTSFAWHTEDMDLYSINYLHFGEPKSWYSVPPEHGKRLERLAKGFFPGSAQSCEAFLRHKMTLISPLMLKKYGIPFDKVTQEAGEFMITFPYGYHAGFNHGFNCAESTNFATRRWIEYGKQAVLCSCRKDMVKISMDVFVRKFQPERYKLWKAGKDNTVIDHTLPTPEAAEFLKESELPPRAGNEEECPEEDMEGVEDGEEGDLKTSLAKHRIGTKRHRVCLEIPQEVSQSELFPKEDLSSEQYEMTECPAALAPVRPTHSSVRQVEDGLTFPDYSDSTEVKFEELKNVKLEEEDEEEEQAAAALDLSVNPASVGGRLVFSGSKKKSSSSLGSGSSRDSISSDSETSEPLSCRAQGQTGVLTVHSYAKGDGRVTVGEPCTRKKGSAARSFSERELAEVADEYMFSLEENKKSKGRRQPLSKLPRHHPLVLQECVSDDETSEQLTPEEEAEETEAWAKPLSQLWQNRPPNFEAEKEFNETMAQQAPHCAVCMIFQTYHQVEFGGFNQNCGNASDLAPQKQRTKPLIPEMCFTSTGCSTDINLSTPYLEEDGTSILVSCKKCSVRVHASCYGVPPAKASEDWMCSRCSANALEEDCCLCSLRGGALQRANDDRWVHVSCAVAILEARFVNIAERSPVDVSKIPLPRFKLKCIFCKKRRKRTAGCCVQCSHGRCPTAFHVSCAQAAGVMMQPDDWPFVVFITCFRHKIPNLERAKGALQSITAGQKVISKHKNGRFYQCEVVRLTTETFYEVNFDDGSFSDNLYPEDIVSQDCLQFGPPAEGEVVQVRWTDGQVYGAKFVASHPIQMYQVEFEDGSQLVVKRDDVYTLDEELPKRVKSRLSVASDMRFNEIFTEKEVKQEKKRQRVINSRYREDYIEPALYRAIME
L3MBTL1 inh: blocks human L3MBTL1. Q9Y468. AlphaScreen L3MBTL1–H3K9me1 peptide binding. Potency, µM (doses to about 57.1 µM), for the others: top-dose activity, negative = inhibition, usual class: inhibitors. 230,000 tested, 0.66% active. AID 485360; note: potency is the fitted concentration of half-maximal effect; % is set by controls: 0 for no effect and ±100 for the full control effect; nearly all actives have a fitted effect of over 60% in size
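L3MBTL1 50 nM + b-AHA-H3(1-15)K9me1 75 nM, 30 min RT; compound added, 30 min RT; streptavidin donor/Ni-chelate acceptor beads 10 ug/mL each final, 30 min RT dark; AlphaScreen read.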
* hit, by the source's call; ? = inconclusive; nt = no result shown; [ ] = remark or other dose. Unless noted, calls come from the whole dose curve; as a rule, active = well fitted inhibition curve with a large enough effect; inconclusive = small, poorly fitted or top-dose-only effect; inactive = no such curve, though single readings can be large or run the other way.

SMILES | PI5P4K alpha inh | KDM4E inh | BAZ2B block | HP1b binding inh | JMJD2A Tudor inh | L3MBTL1 inh
CCC(=O)N1CCc2cc(CNS(=O)(=O)c3ccc(NC(=O)CC(C)C)cc3)ccc21 | nt | nt | 6% | 27%[57 µM] | 3% | nt
O=C(CCn1c(=O)oc2ccccc21)NCCN1CCc2ccccc2C1 | nt | 1% | 7% | 18% | 50µM* | 7%
O=C1C2=C(Nc3ccccc3SC2c2ccco2)c2ccccc21 (configuration not stated) | ? | ? | 35µM* | 22µM* | 35µM* | nt
CC1(C)CC(=O)c2c(O)cc(O)cc2O1 | nt | -7% | -4% | 22% | -11% | nt
COC(=O)N[C@@H](CCc1ccccc1)/C(C(=O)OC)=C(\C)NCc1ccccc1 | nt | -3% | nt | nt | nt | nt
CCOc1ccc(S(=O)(=O)NCc2ccc(Cl)cc2)c2cccnc12 | 2 | ? | -10% | 31% | -6% | 0%
COC(=O)[C@@]1(Sc2ccc(C)cc2)CC(=O)N(C(=O)/C=C/c2ccccc2)[C@@H]1c1ccccc1 | 4 | nt | nt | nt | nt | nt
O=C(O)CCCCCN1C(=O)/C(=C\c2cn(-c3ccccc3)nc2-c2cccs2)SC1=S | 0 | ? | 13µM* | -22% | 40µM* | ?
O=C(NCc1ccccc1)c1ccc2c(=O)n(CC3CCCO3)c(=S)[nH]c2c1 (configuration not stated) | 3 | 3% | 9% | 41% | 89µM* | -2%
COc1cccc(C(=O)NCc2cn3ccccc3n2)c1 | nt | nt | -19% | -4% | ? | nt
CC(C)C[C@@H](CNCC(=O)[C@H](Cc1ccccc1)NC(=O)c1[nH]cnc1C(=O)N[C@@H](C)CN)NC(=O)c1nc[nH]c1C(=O)N[C@@H](C)C(=O)O | -24 | nt | nt | 55% | 79µM* | nt
CC1=NN2C(=N)/C(=C\c3ccc(SCc4ccccc4)o3)C(=O)N=C2S1 | ? | -17% | -39% | 11% | ? | nt
COC(=O)NC(/C=C/c1ccccc1)C(C(C)=O)C(=O)OC (configuration not stated) | nt | -7% | nt | nt | nt | nt
CCCCNC(=S)NCCCc1cnc[nH]1 | nt | nt | nt | nt | -18% | nt
Cc1ccc(-n2nnc(-c3nccs3)n2)cc1 | -11 | -1% | 6% | 56% | -3% | 22%
CN(C)CCCOc1ccc(Cl)cc1Br | nt | -1% | 45µM* | ? | 1µM* | -3%
Cc1nc(N2CCOCC2)c2c(C(=O)N3CCN(c4ccccc4F)CC3)c(C)oc2n1 | nt | nt | 9%[57.1 µM] | 52% | -8% | nt
C#CCNC(=O)C1=C[C@H](C)C[C@H](OCc2ccc(CO)cc2)O1 | ? | nt | nt | 27% | -24% | nt
O=C(O)c1cc(O)c2c(c1)[C@@H]([C@H]1c3cc(C(=O)O)cc(O)c3C(=O)c3c(O[C@@H]4O[C@H](CO)[C@@H](O)[C@H](O)[C@H]4O)cccc31)c1cccc(OC3O[C@H](CO)[C@@H](O)[C@H](O)[C@H]3O)c1C2=O (some centres not stated) | -89* | nt | 0.79µM* | -76% | 0.32µM* | 0.16µM*
CNc1cccnc1C=NNC(N)=S | 9 | nt | nt | 28% | 79µM* | nt
COc1ccc(CCNS(=O)(=O)c2csc(C(N)=O)c2)cc1OC | 1 | nt | -6% | 43% | -2% | nt
CC1CC(C)CN(C(=O)COC(=O)CN2C(=O)c3ccccc3C2=O)C1 (configuration not stated) | -1 | nt | nt | -4% | -16% | 2%
CN(C)S(=O)(=O)c1cccc(NC(=O)c2cccc(S(=O)(=O)N3CCCCCC3)c2)c1 | -2 | nt | 1% | 18% | -21% | -8%
COc1ccc2c(c1)-c1c(ssc1=S)C(C)(C)N2 | nt | -21% | 13µM* | 16µM* | 20µM* | 20µM*
CC(C)N(C(=O)Cn1cc(S(=O)(=O)Cc2ccc(Br)cc2)c2ccccc21)C(C)C | nt | nt | -3% | 35% | 0% | nt
SMILES | PI5P4K alpha inh | KDM4E inh | BAZ2B block | HP1b binding inh | JMJD2A Tudor inh | L3MBTL1 inh
O=C(Oc1cc(Cl)ccc1Cl)c1ccc(N2CCOCC2)c([N+](=O)[O-])c1 | 15 | -4% | ? | ? | 35µM* | -21%
CC(C)CC(=O)N1CCN(Cc2ccccc2Cl)CC1 | -1 | nt | 50µM* | ? | -100% | -3%[2.29 µM]
CCOC(=O)CSc1nnc(Cc2ccc(OC)cc2)n1-c1ccccc1 | nt | 2% | 8% | 34% | 45µM* | nt
CS(=O)(=O)C1=NSC2=NC(=O)/C(=C\c3cccn3-c3ccccc3Cl)C(=N)N21 | -95* | 7% | 50µM* | 25% | ? | -4%
O=C(NC1CCCCC1)C(c1cccnc1)N(C(=O)CCl)c1cccc(Cl)c1 (configuration not stated) | 2 | 2% | -2% | 12% | -17% | ?
Cc1ccc(-c2noc(CNC(=O)c3ccc(C)c(Cl)c3)n2)cc1 | nt | nt | 6% | 62% | 2% | nt
COc1ccc(Nc2nc3c(S(=O)(=O)c4ccccc4)nnn3c3ccc(Cl)cc23)c(OC)c1 | nt | nt | 1% | 34% | 13% | nt
O=C(NCCCN1CCOCC1)c1ccc2c(c1)N(Cc1ccccc1)C(=O)c1ccccc1S2 | -4 | nt | -20% | 27% | -11% | nt
Nc1[nH]n(-c2ccccc2)c(=O)c1N=Nc1ccccc1 | 16 | 0% | 7.9µM* | ? | 13µM* | ?
CCNC(=S)NS(=O)(=O)c1ccc(CC)cc1 | nt | -2% | -4% | -3% | 25µM* | 5%
COc1ccc(CNC(=O)CCNS(=O)(=O)c2ccc(Br)s2)cc1 | -5 | nt | 8% | -2% | 79µM* | nt
CCCCc1nc2sc3c(=O)[nH]c(=S)[nH]c3c2c2c1CCC2 | -3 | nt | nt | 39% | 20µM* | nt
